According to PubChem BioAssay AID2535 (National Center for Advancing Translational Sciences (NCATS), 2010):

These compounds were tested against Pyruvate kinase PKLR (Homo sapiens) (UniProt P30613) (assay: Secondary Concentration-Response Assay for Activators of Human Liver Pyruvate Kinase: for Probe SAR). Conditions: purified hPK-L, ATP production, Kinase-Glo luminescence; series mostly up to 58.3 µM; activity change, positive = activation: at the top concentration; active = well fitted curve in the direction sought with a large enough effect; inconclusive = small, poorly fitted or top-dose-only effect, or effect the other way, or another doubt; inactive = no such curve, though single readings can be large or run the other way.
Source text: NIH Chemical Genomics Center [NCGC]
Matthew G. Vander Heiden, M.D., Ph.D. [Harvard Medical School, 77 Avenue Louis Pasteur, Boston, MA 02115]
Human pyruvate kinase liver (hPK-L) enzyme was supplied as a highly purified (>95% pure) preparation from Harvard Medical School and assayed for its ability to generate ATP from ADP using phosphoenolpyruvate (PEP) as a substrate. ATP generation was detected in a coupled reaction by luciferase-mediated luminescence, an ATP-dependent process. Pyruvate kinase substrates, PEP and ADP, were present in the assay at Km and approximately 10-fold below Km respectively. The enzyme was assayed at an intermediate level of activity to screen for both inhibitors and activators.
NCGC Assay Protocol Summary for L-isoform:
Three uL of substrate mix (at r.t.) in assay buffer (50 mM Imidazole pH7.2, 50 mM KCl, 7 mM MgCl2, 0.01% Tween 20, 0.05% BSA) was dispensed into white solid bottom 1,536 well microtiter plates so that the final concentrations of substrates in the assay were 0.1 mM ADP and 0.5 mM PEP. 23 nL of compound were delivered by a pin tool and 1 uL of enzyme mix (final concentration of 0.1 nM) in assay buffer (4 degree Celsius) was added. Plates were incubated at room temperature for 1 hour. Two uL of detection mix (Kinase-Glo, Promega; at 4 degree Celsius protected from light) was added and luminescence read by a ViewLux (Perkin Elmer) at 1 second exposure/plate. Data were normalized to the uninhibited (row 31). Additionally, a no enzyme and 5-fold enzyme control was dispensed in row 32, split equally between the two conditions.
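Also: 0% = uninhibited enzyme wells on each plate.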

Pyruvate kinase PKLR (Homo sapiens), sequence (P30613 whole entry, looked up): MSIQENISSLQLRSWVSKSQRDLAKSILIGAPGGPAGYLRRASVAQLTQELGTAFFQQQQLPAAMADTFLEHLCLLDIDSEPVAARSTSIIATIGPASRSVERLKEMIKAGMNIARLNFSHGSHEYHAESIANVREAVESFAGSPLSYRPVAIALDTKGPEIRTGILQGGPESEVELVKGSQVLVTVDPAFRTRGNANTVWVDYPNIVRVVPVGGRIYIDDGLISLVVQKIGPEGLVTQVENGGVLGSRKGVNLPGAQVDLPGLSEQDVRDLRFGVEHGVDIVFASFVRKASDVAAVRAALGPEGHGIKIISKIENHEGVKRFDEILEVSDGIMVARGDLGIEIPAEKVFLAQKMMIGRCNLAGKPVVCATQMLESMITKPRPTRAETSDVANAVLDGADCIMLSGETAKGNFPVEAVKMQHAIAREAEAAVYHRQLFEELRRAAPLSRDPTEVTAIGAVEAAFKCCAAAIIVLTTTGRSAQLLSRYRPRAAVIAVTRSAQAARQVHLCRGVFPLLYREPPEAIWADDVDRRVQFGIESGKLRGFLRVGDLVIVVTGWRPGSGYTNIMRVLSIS

Activity change, positive = activation, inactive:
Cc1ccc(N2C(=O)c3ccccc3C2=O)c(C)c1 0.619%
Cc1ccc(NS(=O)(=O)c2cc3c(cc2Cl)NC(=O)CO3)cc1C 2.95%
O=C1CCc2cc(S(=O)(=O)Nc3ccc4ncccc4c3)ccc2N1 11.9%
Cc1cc(N2C(=O)c3ccccc3C2=O)n[nH]1 -12.2%
O=C1CCc2cc(S(=O)(=O)Nc3ccncc3)ccc2N1 0.409%
O=C1c2ccccc2C(=O)N1c1cccc2cccnc12 3.16%
Cc1ccc(Nc2c(-c3ccc(C)s3)nc3ccccn23)cc1 3.95%
Cc1ccc(NS(=O)(=O)c2ccc3c(c2)CCO3)cc1C -21.2%
O=C1c2ccccc2C(=O)N1c1cncc2ccccc12 4.55%
O=C1c2ccccc2C(=O)N1c1nccs1 6.46%
Cc1ccc(-c2nc3cnccn3c2Nc2ccc(C(C)C)cc2)o1 -0.25%
CNc1cccc(S(=O)(=O)N2CCN(S(=O)(=O)c3ccc4c(c3)OCCO4)CC2)c1 17.7%
Cc1ccc(NS(=O)(=O)c2ccc3c(c2)CCC(=O)N3)cc1F 11.7%
COc1cc(F)c(S(=O)(=O)N2CCCN(S(=O)(=O)c3cccc(N)c3)CC2)c(F)c1 22.6%
Cc1cccc(NS(=O)(=O)c2ccc3c(c2)CCC(=O)N3)c1 5.35%
CCCCN1C(=O)c2ccccc2C1=O 0.342%
Cc1ccc(NS(=O)(=O)c2cc3c(cc2F)NC(=O)CC3)cc1C 8.84%
O=C1CCc2cc(S(=O)(=O)Nc3ccc(Cl)c(Cl)c3)c(F)cc2N1 17%
CC(C)Nc1cccc(S(=O)(=O)N2CCCN(S(=O)(=O)c3ccc4c(c3)OCCO4)CC2)c1 8.24%
Cc1cc(C)n2c(Nc3ccccc3)c(-c3ccc(C)o3)nc2n1 7%
O=C1CCc2cc(S(=O)(=O)Nc3cccnc3)ccc2N1 0.695%
O=C1CCc2cc(S(=O)(=O)Nc3cccc4ccccc34)ccc2N1 0.398%
CC(=O)N1CCCc2cc(S(=O)(=O)Nc3ccc(C)c(C)c3)ccc21 -5.11%
CC(=O)Nc1cccc(S(=O)(=O)Nc2ccc(C)c(C)c2)c1 6.7%
Cc1ccn2c(NC3CCCCC3)c(-c3ccc(C)o3)nc2c1 -25.8%
O=C1CCc2cc(S(=O)(=O)NCc3ccccc3)ccc2N1 4.67%
O=C1NS(=O)(=O)c2ccccc21 2.82%
Cc1ccc(NS(=O)(=O)c2ccc3c(c2)NC(=O)CO3)cc1C 15.7%
Cc1ccc(-c2nc3ccc(Cl)cn3c2Nc2ccccc2)o1 0.358%
COc1ccc(S(=O)(=O)Nc2ccc(C)c(C)c2)cc1 9.75%
Cc1ccc(NS(=O)(=O)c2cc3c(cc2-c2ccccc2)NC(=O)CO3)cc1C 12.6%
Cc1ccc(NS(=O)(=O)c2cc3c(cc2N(C)C)NC(=O)CC3)cc1C 8%
CC(=O)Nc1ccc(S(=O)(=O)Nc2ccc(C)c(C)c2)cc1 10%
COc1cc(N2C(=O)c3ccccc3C2=O)c2ncccc2c1 4.29%
O=C1c2ccccc2C(=O)N1c1cccc(O)c1 -8.54%
O=C1CCc2cc(S(=O)(=O)Nc3ccc(-c4ccccc4)cc3)ccc2N1 5.78%
O=C1CCc2cc(S(=O)(=O)Nc3cccc(-c4ccccc4)c3)ccc2N1 6.52%
O=C1CCc2cc(S(=O)(=O)Nc3ccc4c(c3)CCC4)ccc2N1 17.1%
Cc1ccc(NS(=O)(=O)c2cccc(F)c2)cc1C 8.43%
COc1cccc(Cn2ncc3c4sc(SC)cc4n(C)c3c2=O)c1 1.35%
